# The list is not random: actives were taken first. Their share in the collection is about 2.2%.
# hiPSC survival: increases survival of single human iPS cells | hiPSC single-cell survival, ATPlite luminescence; 100% = ROCK inhibitor wells, 0% = DMSO | survival enhancement, % at 20 µM | actives 0.044% (n = 360,000); in the data active = survival enhancement above about 18%;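 note: cells exposed to compounds for 16 hours before the ATP read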
# MIN6 prolif: induces beta-cell replication in MIN6 cells; MIN6 cells proliferation, ATPlite luminescence, 48 h; cells starved in 0.2% serum; 100% = growth in 10% serum; proliferation, % at 10 µM; actives 0.29% (n = 330,000);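 active = compounds whose signal lies at least 3.5 SD above the mean of all wells on their plate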;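 note: 0% = DMSO-treated cells in low-serum medium and 100% = 10% serum control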
# Myeloid diff MLP: myeloid differentiation induction | ER-HoxA9 myeloid progenitors, lysozyme-GFP differentiation, flow cytometry | calls only at 10 µM | actives 1% (n = 360,000) | AID 624256;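 active = normalized GFP-positive differentiation at or above the plate's own cutoff, the solvent-only control mean plus 3 SD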;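 note: cells exposed to compound for four days before flow analysis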
# Cardio protect: myocardial damage modulation in H9c2 cells | AID 588492 | actives 0.63% (n = 360,000) | protection from H2O2 cell death, % at 20 µM | H9c2 cardiomyocytes, H2O2 injury protection, ATPLite, 2 h;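 active = compounds giving at least 50% protection of heart cells from peroxide-induced death in the single-dose screen, raw or plate-pattern-corrected value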;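 note: 0% = DMSO wells with peroxide and 100% = DMSO wells without peroxide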
# ABCB6 inh MLPCN: inhibitors of human ABC transporter ABCB6; K562-ABCB6 porphyrin accumulation, flow cytometry, 1 h; stronger effect = lower value; fluorescence ratio to DMSO, % at 10 µM; actives 0.19% (n = 360,000);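 active = fluorescence ratio to DMSO below 75%, the collection mean minus 3 SD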;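 note: signal is porphyrin accumulated inside mitochondria; 100% equals median channel fluorescence of DMSO control wells; lower ratio means ABCB6 inhibition with less porphyrin fluorescence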
# Target sequence (Q9NP58 whole entry, looked up): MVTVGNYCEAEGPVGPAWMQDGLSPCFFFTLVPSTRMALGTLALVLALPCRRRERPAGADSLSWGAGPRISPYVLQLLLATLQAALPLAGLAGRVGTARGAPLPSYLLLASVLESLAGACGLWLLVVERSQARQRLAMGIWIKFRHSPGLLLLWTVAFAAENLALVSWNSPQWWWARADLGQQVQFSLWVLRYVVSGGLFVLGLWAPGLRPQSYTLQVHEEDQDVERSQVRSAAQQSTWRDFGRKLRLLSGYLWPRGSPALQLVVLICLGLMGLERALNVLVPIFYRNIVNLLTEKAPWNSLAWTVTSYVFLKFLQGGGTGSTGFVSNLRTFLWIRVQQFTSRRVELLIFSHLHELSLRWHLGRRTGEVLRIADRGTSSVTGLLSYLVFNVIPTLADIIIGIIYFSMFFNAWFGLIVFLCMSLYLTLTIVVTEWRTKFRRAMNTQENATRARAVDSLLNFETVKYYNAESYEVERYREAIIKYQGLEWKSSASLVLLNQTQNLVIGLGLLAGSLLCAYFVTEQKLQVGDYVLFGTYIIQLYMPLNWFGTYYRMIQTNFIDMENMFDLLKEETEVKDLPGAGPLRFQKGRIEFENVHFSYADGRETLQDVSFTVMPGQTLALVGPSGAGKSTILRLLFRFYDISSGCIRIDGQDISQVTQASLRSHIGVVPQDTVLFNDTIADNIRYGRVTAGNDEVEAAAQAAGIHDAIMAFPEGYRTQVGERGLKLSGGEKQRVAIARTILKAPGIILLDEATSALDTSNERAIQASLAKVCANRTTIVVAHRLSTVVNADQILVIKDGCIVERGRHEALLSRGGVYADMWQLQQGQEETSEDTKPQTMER
# Active calls of the source: *; i = inactive; . = not tested or not shown; + = active, no number.
SMILES,hiPSC survival,MIN6 prolif,Myeloid diff MLP,Cardio protect,ABCB6 inh MLPCN
COc1ccc2c(CC(=O)N3CCN(S(=O)(=O)c4ccc(F)cc4)CC3)coc2c1,0,-3,+,2,95
COc1cc(CN2CCc3c([nH]c4ccccc34)C2)cc(OC)c1,0,2,+,-5,121
CCc1ccc2nc(N3CCN(C(=O)C(C)(C)C)CC3)sc2c1,0,4,+,1,97
CC(C)CN(C(=O)CCC(=O)OCC(=O)c1ccc(F)c(F)c1)c1c(N)n(CC(C)C)c(=O)[nH]c1=O,0,0,i,-7,91
COc1cccc(/C=N/NC(=O)CNC(=O)C2COc3ccccc3O2)c1O (centres undefined),-2,.,i,66*,101
CC(C)CCN1C(=O)c2cccc3c(N)ccc(c23)C1=O,0,-3,+,5,137
O=C(c1cccc2ccccc12)N1CCCCC1,1,2,i,5,92
CCN(Cc1cc2ccccc2[nH]c1=O)C(=O)C1CCCCC1,-3,-3,i,-11,100
Cn1c(=O)c2cc(NC(=O)Cc3ccccc3F)ccc2n1Cc1ccc(Cl)cc1,0,.,i,2,100
CCCn1cc(S(=O)(=O)c2ccc(F)cc2)c(=O)c2cc(OCC)ccc21,1,-1,+,0,101
CC(C)C(NC(=O)C12CC3CC(CC(C3)C1)C2)C(=O)N/N=C/C1=C(N2CCOCC2)C(=C\c2ccc([N+](=O)[O-])cc2)/CC1 (centres undefined),-2,-5,+,2,169
O=C1N[C@H]2CC=C[C@H]2Nc2ccccc21,-2,.,+,51*,99
CCOC(=O)c1c(C)oc2c1c(CN1CCN(C(=O)OCC)CC1)c(O)c1ccccc12,-3,0,i,-22,104
Cn1nc(-c2ccc(Cl)cc2)c2cc(C(=O)NCCN3CCOCC3)sc21,2,-5,i,7,105
CCN(CC)c1ccc(/C=C2\CCC(/C=C(/C#N)C(=O)Nc3ccccc3F)=C2N2CCOCC2)cc1,-2,.,i,-5,i
c1ccc(C[C@H]2CN=C(Nc3ccccc3)N2CC2CCCCC2)cc1,-1,-4,+,1,99
Cc1cccc(N2C(=O)N3[C@@H]4c5ccccc5OC[C@@H]4[C@@H](c4ccccc4)[C@]3(C)C2=O)c1,0,-6,i,8,97
CC(C)CC(=O)Nc1ccc(C(=O)COC(=O)Cc2n[nH]c(=O)c3ccccc23)cc1,4,-5,i,72*,99
COc1ccc(NC(=O)COc2cccc3c2CCNC3=O)cc1,0,-3,i,68*,90
NC(=O)CC(NC(=O)c1ccccc1)C(=O)O (centres undefined),20*,0,i,-1,98
CC1=CC2=NC(=O)/C(=C\c3cc(C)n(-c4ccccc4)c3C)C(=N)N2O1,-1,-2,i,-3,98
CCOc1ccc(N2C(=O)CC(C(C)c3ccccc3)C2=O)cc1 (centres undefined),0,-3,i,5,99
Cc1ccc2ccc(C(Nc3ccccn3)c3ccccc3)c(O)c2n1 (centres undefined),-2,-6,i,88*,98
COCCNC(=O)CCCn1c(=O)c2cc(OC)c(OC)cc2n(CC(=O)c2cccc(OC)c2)c1=O,-1,-2,i,40,98
C=C1C(=O)C=C2CN(C(=O)c3ccccc3)[C@@](Cc3ccc(F)cc3)(C(=O)OC)[C@@H]12,1,-8,+,-13,105
SMILES,hiPSC survival,MIN6 prolif,Myeloid diff MLP,Cardio protect,ABCB6 inh MLPCN
O=C(O)c1ccc(N=Cc2c(O)ccc3ccccc23)cc1,0,-3,i,8,99
Cc1cc(C)c2[nH]c(=O)c(C(c3nnnn3Cc3ccc4c(c3)OCO4)N3CCC(C)CC3)cc2c1 (centres undefined),-2,-4,i,-3,97
C=CCc1cc(Cl)ccc1OCCn1ccnc1,0,-2,+,2,129
COc1ccc(-c2nnc(-c3cc(OC)c(OC)c(OC)c3)o2)cc1OC,2,3,i,58*,95
CCc1ccc(-c2cc(C(F)(F)F)n3nc(C(=O)Nc4c(C)nn(Cc5ccccc5C)c4C)cc3n2)s1,-1,-5,+,-5,112
CCCNC(=O)Cn1c(=O)/c(=C\c2ccc(-c3cccc([N+](=O)[O-])c3)o2)s/c1=C\C(=O)C(C)(C)C,0,-2,+,48,130
Cc1sc2nc(SCC(=O)N3CCCCC3)[nH]c(=O)c2c1C,3,0,i,39,87
COc1ccccc1-c1cc(NC(C)=O)c2ncc(-c3cccc(C(F)(F)F)c3)n2c1,0,.,i,8,98
O=C(CCN1CCN(C(c2ccccc2)c2ccccc2)CC1)N/N=C/c1ccc(O)cc1O,0,-5,i,61*,89
Cc1cn([C@H]2C[C@H](N=[N+]=[N-])[C@@H](CO)O2)c(=O)[nH]c1=O,1,-2,+,6,90
C=CCc1cccc(/C=N/NC(=O)c2ccccc2OC)c1O,0,-6,i,41,88
Cc1cc(/C=C2\SC(=S)NC2=O)c(C)n1-c1ccc(O)cc1,-1,-6,i,-13,102
CC(NC(=O)c1ccco1)C(=O)N1CCc2ccccc2C1 (centres undefined),2,-1,+,19,106
COc1cccc(/C=N/NC(=O)C(=O)NCc2cccnc2)c1OC,0,0,i,13,95
O=C(Cc1cccc(F)c1)Nc1ccc2c(c1)CCC2,-1,-3,i,-3,97
COC(=O)c1ccc(S(=O)(=O)NNC(=O)c2ccc(S(=O)(=O)N3CCCCC3)cc2)cc1,-2,0,i,-2,88
CC(C)(C)OC(=O)N(CCc1ccccc1)Cc1ccccc1OCc1cccc(NC(=O)C2CCCC2)c1,-3,.,i,-3,101
COc1ccccc1-c1c(NC(=O)c2ccco2)n(-c2ccccc2)nc(C)c1=O,.,-2,.,.,.
Cc1c(C(=O)N/N=C/c2ccc(O)c(Br)c2)sc(N)c1C#N,-1,.,i,70*,96
COc1cc(NC(=S)N2CCN(C(c3ccccc3)c3ccccc3)CC2)cc(OC)c1,0,-3,+,1,84
CCC(=O)Nc1cccc(NC(=S)NC(=O)c2ccccc2)c1,0,0,i,-1,96
CC(=O)N1CCN(S(=O)(=O)c2cccc(C(=O)Nc3ccccc3N3CCCCC3)c2)CC1,0,-1,i,9,99
CC(C)c1nnc(NC(=O)COc2ccc3c(c2)OCO3)s1,1,-2,i,-8,95
Cc1ccc(C)c(N(Cc2ccccc2F)S(C)(=O)=O)c1,-1,-1,i,-1,96
CC(=O)Nc1ccc(S(=O)(=O)N2CCSC2c2ccc(C)cc2)cc1 (centres undefined),-2,0,i,-1,88

# Assay outcomes deposited in PubChem BioAssay by several laboratories.
